An excerpt weighted towards active compounds, which were near 0.54% of everything screened.
CatS block – human cathepsin S inhibition. 0.06% of 62,000 active. AID 501. recombinant cathepsin S, AMC dipeptide fluorescence, pooled mixtures. P25774. inhibition, %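 (tested at 5 µM per compound within 10-compound mixtures)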; in the data active = inhibition above about 32%, passing the limit was not always enough;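 note: 0% = enzyme without compound and 100% = blank without enzyme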
CatB mixtures – inhibitors of human cathepsin B in compound mixtures; Purified cathepsin B, AMC dipeptide fluorescence; P07858; inhibition, %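 (ten-compound pools at 5 µM per compound and 50 µM total)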; 0.06% of 62,000 active; in the data active = inhibition above about 22%, passing the limit was not always enough;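 note: 0% = enzyme without compound and 100% = no enzyme blank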
C1s block – human complement C1s inhibition; P09871; purified C1s, fluorogenic AMC substrate, pooled mixtures; mean inhibition % of two 10-compound mixtures (hits give high values), % at 5 µM (by protocol); 0.16% of 62,000 active;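 active = inhibition above 20% in each of the two 10-compound mixture wells holding the compound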;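 note: 0% = enzyme wells lacking compound mixture and 100% = no-enzyme blank wells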
CatG inh – blocks human cathepsin G enzyme activity; inhibition, % at 5 µM (by protocol); 0.2% of 62,000 active; AID 581; purified enzyme, AMC-tetrapeptide fluorescence, pooled mixtures; P08311;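 active = inhibition above 20% in each of the two mixture wells holding the compound; inactive = inhibition of 20% or less in either well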;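 note: 0% = enzyme control without mixture and 100% = blank lacking enzyme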
Target sequence (P08311 21-244 limits assumed): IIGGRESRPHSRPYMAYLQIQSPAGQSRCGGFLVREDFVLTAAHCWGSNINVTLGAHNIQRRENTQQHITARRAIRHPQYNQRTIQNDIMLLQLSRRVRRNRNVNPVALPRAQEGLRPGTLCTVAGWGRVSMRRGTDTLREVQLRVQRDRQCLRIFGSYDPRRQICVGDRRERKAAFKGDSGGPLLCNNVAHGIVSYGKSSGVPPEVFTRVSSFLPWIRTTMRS
CatL inh – inhibitors of human cathepsin L; purified cathepsin L, fluorogenic substrate, fluorescence; inhibition, %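 (tested at 10 µM)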; 0.17% of 58,000 active; in the data active = inhibition above about 45%;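 note: 0% = enzyme with no compound and 100% = no enzyme blank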
Target sequence (P07711 114-288 limits assumed): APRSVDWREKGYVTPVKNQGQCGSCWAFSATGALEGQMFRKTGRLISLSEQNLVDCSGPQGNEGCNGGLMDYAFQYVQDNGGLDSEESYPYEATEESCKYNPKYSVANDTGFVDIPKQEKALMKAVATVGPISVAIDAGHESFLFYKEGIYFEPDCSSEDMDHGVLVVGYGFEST
Target sequence (P07711 292-333 limits assumed): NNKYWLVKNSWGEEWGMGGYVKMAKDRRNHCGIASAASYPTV
CatB block – inhibitors of human cathepsin B. AID 453. 0.1% of 63,000 active. inhibition, %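 (tested at 10 µM)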. P07858. purified cathepsin B, fluorogenic substrate, fluorescence; in the data active = inhibition above about 21%;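 note: 0% = enzyme with no compound and 100% = no enzyme blank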
An asterisk follows results filed as active; ? = inconclusive; · = no result shown.

SMILES | CatS block | CatB mixtures | C1s block | CatG inh | CatL inh | CatB block
Cn1c(C(=O)NCCN2CCN(Cc3ccccc3)CC2)cc2c(=O)n(C)c3ccccc3c21 | 58* | -1 | -5 | -4 | 20 | 1
O=C(OC(C(=O)NCc1cccs1)c1ccccn1)c1cccs1 (stereo not given) | 5 | 28* | -3 | 8 | 19 | 35*
Cc1nonc1NC(=O)OC1CCCCC1 | 39 | 2 | -3 | -2 | 0 | 0
Cc1nnc(SCc2nnc(-c3ccccc3Br)o2)n1-c1ccccc1 | 5 | 8 | 17 | 14 | 82* | 0
O=C(NCCN1CCOCC1)c1noc2c1CCc1ccccc1-2 | 30 | 4 | 20 | 90* | 10 | 1
CN(C1CCCCC1)S(=O)(=O)c1ccc(Cl)c(C(=O)O)c1 | 17 | 1 | -22 | -12 | 48* | 7
COc1ccc(OC)c(-c2cc(C(=O)Nc3c(C)nn(Cc4ccc(Cl)cc4)c3C)no2)c1 | 2 | 1 | 11 | 10 | 25 | 1
CCOc1cc(C2/C(=C(/O)c3ccc(OC(C)C)cc3)C(=O)C(=O)N2CCCOC)ccc1O (stereo not given) | -3 | -5 | -2 | 3 | -5 | -3
CCN(CC)CCNC(=O)c1sc2nc(-c3ccccc3)cn2c1C | 22 | 5 | 12 | 10 | 2 | 1
COc1ccc(CC(=O)OCc2cc3ccc(C)cc3[nH]c2=O)cc1 | -2 | 1 | -2 | 0 | 5 | -2
C=CCSc1nc2ccccc2n1Cc1nnc(-c2cccs2)o1 | 8 | 4 | 9 | 10 | 4 | 0
CN(C(=O)COc1cc(=O)n(C)c2ccccc12)c1cccc(Cl)c1 | -6 | 3 | -3 | -1 | · | 0
Cc1cc(NS(=O)(=O)c2ccc(NC(=O)COc3ccccc3C(C)C)cc2)no1 | -8 | 6 | 25* | 37 | 2 | 5
Cc1csc(NC(=O)c2ccco2)n1 | -3 | 7 | 22* | 13 | -3 | 7
COc1ccc(OC)c(-c2cc(C(=O)Nc3c(C)nn(Cc4ccccc4)c3C)no2)c1 | 19 | 0 | -18 | 50* | 3 | 2
CC(C)(C)C(=O)Oc1cc(N)n(S(=O)(=O)c2ccccc2)n1 | 25 | 7 | -26 | -3 | 18 | 9
COc1ccc(C)cc1NC(=O)CSc1nnc(-c2ccccn2)n1Cc1ccco1 | -4 | 3 | -4 | 9 | 4 | 5
CC1CCN(S(=O)(=O)c2cccc(C(=O)Nc3ccccn3)c2)CC1 | -6 | -3 | -78 | -6 | 10 | 1
COCCNC(=O)C(c1ccccc1)N(C(=O)Cn1nnc2ccccc21)c1cccnc1 (stereo not given) | 22 | 23 | 3 | 4 | · | 1
CC1(C)Cc2c(sc3nc(SCC#N)n(C4CCCCC4)c(=O)c23)CO1 | · | · | · | · | 8 | -1
CCN1CCN(C(=O)c2cc3c(=O)n(C)c4ccccc4c3n2C)CC1 | 1 | -12 | -87 | -12 | -7 | 1
Cc1ccc(S(=O)(=O)NCCC(=O)NCCN2CCCCCC2)cc1 | 23 | 5 | 0 | -2 | 64* | -3
Nc1nc(C(=O)N2CCOCC2)nn1C(=O)c1ccc(Cl)cc1 | 0 | 3 | 32* | 40* | · | -3
COC(=O)c1ccccc1NC(=O)c1cc2sccc2n1C | 8 | -4 | -5 | 31* | -1 | 1
CCCc1cc(C(=O)NCCc2ccccc2)no1 | 8 | 5 | 8 | 9 | · | 4
SMILES | CatS block | CatB mixtures | C1s block | CatG inh | CatL inh | CatB block
O=C(c1csc2ccccc12)N1CCCCCC1 | -20 | -18 | -63 | -16 | 5 | 2
O=C(NCCN1CCOCC1)c1ccc(-c2ccccc2)cc1 | -5 | -2 | -24 | 5 | -4 | 1
CC1CCN(CCCNC(=O)c2cc3c(=O)n(C)c4ccccc4c3n2C)CC1 | ? | 0 | -5 | 6 | -1 | 1
C[C@]12C=CC(=O)C=C1CC[C@H]1[C@@H]3C[C@@H](O)[C@](O)(C(=O)CO)[C@@]3(C)C[C@H](O)[C@@]12F | -3 | 6 | 14 | 9 | 94* | ·
O=C(Nc1ccc(-c2noc(COc3ccccc3Cl)n2)cc1)c1ccco1 | 14 | 1 | -3 | -4 | 6 | 4
Cn1c(C(=O)NCCN2CCN(c3ccccc3F)CC2)cc2c(=O)n(C)c3ccccc3c21 | 39 | 8 | 7 | 5 | 30 | -3
CCOC(=O)CSc1nnc(Cc2ccccc2)n1Cc1ccco1 | -4 | -3 | -20 | -5 | 92* | 6
CCN(C(=O)COc1cc(=O)n(C)c2ccccc12)c1cccc(Cl)c1 | 1 | 0 | -5 | 6 | -1 | 57*
CC(=O)NC(Cc1ccccc1C)C(=O)NC1CCN(c2c3c(nc4ncnn24)CCC3)CC1 (stereo not given) | -4 | 0 | -1 | 1 | 2 | 6
Cc1noc(/C=C/N(C)C)c1S(=O)(=O)N1CCN(c2ccccc2)CC1 | -3 | 0 | 27 | 7 | 53* | 2
CCCN(CCC)CCNC(=O)c1cc2c(=O)n(C)c3ccccc3c2n1C | 77* | -7 | 5 | 10 | -3 | 3
Cc1nnc(SCc2nnc(-c3ccc(Cl)cc3)o2)n1-c1ccccc1 | 4 | 3 | -2 | 8 | 26 | 4
COc1ccc(S(=O)(=O)n2nc(OC(=O)c3ccccc3)cc2N)cc1 | 14 | 29* | 23 | 35* | -1 | 39*
CCN(CC)C(=O)Cn1nc(-c2ccccc2O)nc1SCC(=O)Nc1ccc(OC)cc1 | 0 | 0 | 12 | 10 | -1 | -2
Cc1ccc(Cn2c(-c3nonc3N)nc3ccccc32)cc1 | -13 | -1 | -117 | -6 | 22 | 22*
COc1ccccc1NC(=O)CSc1nnc(-c2ccccn2)n1Cc1ccco1 | 1 | 9 | 28 | 31* | 0 | 6
Cc1cc(NC(=O)c2cccc(COc3ccc(Br)cc3)c2)no1 | -22 | -11 | -177 | -16 | -8 | -1
Cc1ccc(OCC(=O)Nc2ccc(N3CCCC3)cc2)cc1C | -5 | 4 | 2 | -3 | 61* | 3
O=C(Oc1oc(-c2ccco2)nc1C=Nc1ccccc1)c1ccco1 | 2 | 11 | 14 | 11 | 18 | 22*
CCc1nnc(NC2=NCCC2)s1 | 16 | -1 | -13 | 1 | 12 | 7
COc1ccc(S(=O)(=O)n2nc(OC(=O)c3ccc(C)cc3)cc2N)cc1 | -5 | 32* | 10 | 32* | -3 | 49*
Cn1c(C(=O)N2CCN(Cc3ccccc3)CC2)cc2c(=O)n(C)c3ccccc3c21 | 51* | 1 | -16 | -1 | 18 | -1
Cc1cc(NC(=O)CSc2nnc(-c3ccncc3)n2N)ccc1Br | -13 | 1 | -34 | 5 | 5 | -2

Bioassay records (PubChem BioAssay)
